Assay results taken from the supplement of paper PMC6135742.
Where a name gives a salt, the structure may show the parent alone. ± gives the standard deviation of the averaged measurements. Over roughly 2,600 compounds, “MBP+ mature oligodendrocyte number relative to DMSO vehicle control” has its median near -0.34; the highest 2% begin near 13. What follows is part of a selection rich in the highest values, with near analogues and random picks from the rest.

Test system: jimpy (Plp1 jimpy) mouse iPSC-derived oligodendrocyte progenitor cells
Experiment: MBP+ mature oligodendrocyte number relative to DMSO vehicle control (SDs above negative control mean); higher = more surviving jimpy oligodendrocytes (rescue)
Settings: 10 µM; 3 days
Method: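 Primary phenotypic screen of >3,000 bioactive compounds (Selleck L1700 and Sigma LO1280 libraries) at a single dose of 10 µM. Compounds were added to jimpy (Plp1 mutant) mouse iPSC-derived OPCs at the start of thyroid hormone-induced oligodendrocyte differentiation, one well per compound in 384-well plates. After 3 days cells were stained for MBP, Sox10 and DAPI and imaged with an Operetta system. MBP+ oligodendrocyte number and total cell number were expressed as the number of SDs above the mean of the DMSO negative control on the same plate (n=16 control wells per plate). Hits were defined as >=4 SD for oligodendrocytes and >=2 SD for total cells.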

SMILES | MBP+ mature oligodendrocyte number
CN1c2ccccc2C(=O)N2CCc3c([nH]c4ccccc34)C21 (stereo in doubt) [Evodiamine] | -2.4
Cc1ccc(NCCCc2ccccc2)c(N)c1 | < -6.35
CC(C)S(=O)(=O)N[C@H]1CCOC[C@@H]1c1ccc(-c2ccc(C#N)s2)cc1 | -3.15
CO[C@@H](C(=O)N1Cc2[nH]nc(NC(=O)c3ccc(N4CCN(C)CC4)cc3)c2C1)c1ccccc1 | -6.61
C[C@]12C[C@H](O)[C@H]3[C@@H](CCC4=CC(=O)CC[C@@]43C)[C@@H]1CC[C@@H]2C(=O)CO [Corticosterone] | 1.49
CC(=O)[C@H]1CC[C@H]2[C@@H]3C=CC4=CC(=O)CC[C@@]4(C)[C@@H]3CC[C@]12C [Dydrogesterone] | 0.153
CC(=O)[C@H]1CC[C@H]2[C@@H]3CCC4=CC(=O)CC[C@]4(C)[C@H]3CC[C@]12C [Progesterone] | 15.4 ± 7.2
O=C1NC(=O)c2c1c(-c1ccccc1)cc1[nH]c3ccc(O)cc3c21 | < -3.97
CNC(=O)c1ccc(N2C(=S)N(c3ccc(C#N)c(C(F)(F)F)c3)C(=O)C2(C)C)cc1F [Enzalutamide (MDV3100)] | 16.6
CC1(C)NC(=O)N(c2ccc([N+](=O)[O-])c(C(F)(F)F)c2)C1=O [Nilutamide] | -0.755
CNC(=O)c1ccc(N2C(=S)N(c3cnc(C#N)c(C(F)(F)F)c3)C(=O)C23CCC3)cc1F | 5.74
N=C(N)SCCc1c[nH]cn1 [Imetit dihydrobromide] | -0.363
Cc1cc(-c2ncc(CC(=O)Nc3ccc(-c4cnccn4)cn3)cc2C)ccn1 | 13.8
Cc1cc(-c2ccc(CC(=O)Nc3ccc(-c4cccnc4)cc3)cc2)ccn1 | 23.2
Cc1ccc(NC(=O)c2ccc(CN3CCN(C)CC3)cc2)cc1Nc1nccc(-c2cccnc2)n1 [Imatinib (STI571)] | -4.36
O=C(Nc1cccnc1)c1cc(-c2ccnc(F)c2)ccc1OCc1ccccc1 | -0.282
Cc1ccc(NC(=O)c2ccc(CN3CCN(C)CC3)cc2)cc1Nc1nccc(-c2cccnc2)n1 [Imatinib Mesylate (STI571)] | -5.56
COC[C@H](NC(=O)c1cnc(C)s1)C(=O)N[C@@H](COC)C(=O)N[C@@H](Cc1ccccc1)C(=O)[C@@]1(C)CO1 [Oprozomib (ONX 0912)] | -5.76
COc1cc2c(cc1O)[C@@H](Cc1ccc(O)c(Oc3ccc(C[C@@H]4c5cc(OC)c(OC)cc5CCN4C)cc3)c1)N(C)CC2 [Daurisoline] | < -3.85
Nc1nc2c(ncn2[C@@H]2O[C@H](CO)[C@@H](O)[C@@H]2O)c(=O)[nH]1 [Ara-G hydrate] | -0.925
Nc1ncnc2c1ncn2C1CCCC1 [9-cyclopentyladenine] | -1.18
COc1cc2c(cc1-c1c(C)noc1C)ncc1[nH]c(=O)n([C@H](C)c3ccccn3)c12 | < -6.01
Nc1nccc2c1ncn2[C@@H]1O[C@H](CO)[C@@H](O)[C@H]1O [3-deazaadenosine] | -1.07
OC(CN1CCC(Cc2ccc(F)cc2)CC1)c1ccc(Cl)cc1 (stereo not drawn) [Eliprodil] | 13.4
O=C(CCCN1CCC(O)(c2ccc(Cl)cc2)CC1)c1ccc(F)cc1 [Haloperidol] | 2.36 ± 1.1
O=C1[C@H](CC[C@H](O)c2ccc(F)cc2)[C@@H](c2ccc(O)cc2)N1c1ccc(F)cc1 [Ezetimibe] | 2.95
CCN(CC)CCNC(=O)c1ccc(NS(C)(=O)=O)cc1 [Sematilide monohydrochloride monohydrate] | -0.439

SMILES | MBP+ mature oligodendrocyte number
O=C(NCc1ccccc1)c1csc(Nc2ccncn2)n1 [Thiazovivin] | -3.47
CCCCNc1ncc(-c2ccc(CN3CCOCC3)cn2)c(NC2CCC(O)CC2)n1 (stereo not drawn) | -4.15
O=C1c2ccccc2C(=O)c2c(NCCc3ccc(O)cc3)ccc(NCCc3ccc(O)cc3)c21 | -4.41
Cc1ccc(C(=O)Cn2c3c(sc2=N)CCCC3)cc1 [Pifithrin-? (PFT?)] | 17
Cc1ccc(C(=O)C(C)CN2CCCCC2)cc1 (stereo not drawn) [Tolperisone HCl] | 5.05
S=c1[nH]c(-c2ccccc2)cn1-c1ccccc1 | 2.54
CN(C)c1ccc(/C=C2/C(=O)Nc3ccccc32)cc1 | 0.789
O=c1cc(-c2ccccc2)oc2cc(O)cc(O)c12 [Chrysin] | 4.59
CCOc1cc(N)c(Cl)cc1C(=O)NCC1CN(Cc2ccc(F)cc2)CCO1 (stereo not drawn) [Mosapride Citrate] | 23
COc1cc(N)c(Cl)cc1C(=O)OCCN1CCCCC1 | -3.81
CCN(CC)CCNC(=O)c1cc(Cl)c(N)cc1OC [Metoclopramide hydrochloride] | 0.304
C[C@H]1O[C@@H](Oc2c(-c3cc(O)c(O)c(O)c3)oc3cc(O)cc(O)c3c2=O)[C@@H](O)[C@@H](O)[C@@H]1O [Myricitrin] | 0.507
Nc1ccc(-c2ccc3ccccc3n2)cc1 [BF-170 hydrochloride] | 0.146
O=C(/C=C/c1ccc(O)c(O)c1)c1ccc(O)cc1O [Butein] | -4.58
O=C(Cc1ccc(-c2ccc(OCCN3CCOCC3)cc2)cn1)NCc1ccccc1 | -5.77
CCCCOc1ccc(OCCCN2CCOCC2)cc1 [Pramoxine HCl] | 14.3
CCCCOc1ccc(C(=O)CCN2CCCCC2)cc1 [Dyclonine HCl] | -1.91
CC[C@@H]1C(=O)N(C)c2cnc(Nc3ccc(C(=O)N[C@H]4CC[C@H](N5CCN(CC6CC6)CC5)CC4)cc3OC)nc2N1C(C)C [Volasertib (BI 6727)] | < -4.81
COCCCOc1ccnc(C[S+]([O-])c2nc3ccccc3[nH]2)c1C (stereo not drawn) [Rabeprazole sodium] | 1.61
Cc1c(OCC(F)(F)F)ccnc1C[S@@+]([O-])c1nc2ccccc2[nH]1 [Dexlansoprazole] | 17.2
Cc1c(OCC(F)(F)F)ccnc1C[S+]([O-])c1nc2ccccc2[nH]1 (stereo not drawn) [Lansoprazole] | 7.5 ± 4.5
O=C(NCCCNc1nc(Nc2cccc(NC(=O)N3CCCC3)c2)ncc1I)c1cccs1 | -6.61
NCCCCC(=O)O [5-Aminovaleric acid hydrochloride] | -1.14
O=C(/C=C/c1ccccc1)NC(NC(=S)Nc1cccc2cccnc12)C(Cl)(Cl)Cl (stereo not drawn) [Salubrinal] | 19
O=C(C=Cc1ccccc1)NC(NC(=S)Nc1ccc(Cl)cc1)C(Cl)(Cl)Cl (stereo not drawn) | -0.386
O=C(Nc1cccc2cccnc12)c1ccc(N2C(=O)[C@@H]3[C@H](C2=O)[C@@H]2C=C[C@H]3C2)cc1 [IWR-1-endo] | -3.56
